Sampled rows, rich in hits. Any-hit rate of the full collection: about 6.8%.
Spn PMK inh: blocks S. pneumoniae phosphomevalonate kinase; purified PMK, PK/LDH-coupled NADH absorbance 340 nm; inhibition, % at 10 µM; hit rate 0.49% among 65,000; AID 539;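 active means top-ranked compounds by inhibition in the single 10 µM screen, taking a fixed number of the strongest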;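 further: 0% = full reaction with DMSO carrier and 100% = background rate without enzyme reaction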
Spn DPM-DC inh: inhibitors of Streptococcus pneumoniae diphosphomevalonate decarboxylase. hit rate 0.49% among 65,000. calls only at 10 µM. purified DPM-DC, PK/LDH coupled NADH fluorescence;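 active means the 320 compounds with the highest percent inhibition in the single-dose primary screen, excluding strongly autofluorescent ones, cut at about 32% in these data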;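 further: kinetic rate of NADH fluorescence loss reporting ADP formed by the decarboxylase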
Spn MK inh: blocks S. pneumoniae mevalonate kinase | purified MK, PK/LDH-coupled NADH absorbance 340 nm | inhibition, % at 10 µM | hit rate 0.48% among 65,000;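 active means ranked among the strongest by inhibition in the single 10 µM screen, a fixed top-ranked set picked for dose follow-up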
A340 absorber: compound absorbs light at 340 nm; 65,000 tested, under 10 active; AID 708; compound absorbance at 340 nm, fold over control; fold change at 10 µM;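 active means at 10 µM dose, initial 340 nm absorbance at least 2 fold that of control wells; inactive means change under 2 fold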;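 further: initial absorbance extrapolated from kinetic A340 decline of NADH oxidation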
Autofluor 339: intrinsic fluorescence of library compounds, ex339/em460 – biochemical, MLSMR library, data from DPM-DC assay, artefact control, profiling panel. compound autofluorescence, ex339/em460 nm, NADH buffer; active compounds read high; 1 = no-compound wells, NADH background. fluorescence fold increase at 10 µM. hit rate 5.5% among 65,000. AID 709;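 active means at 10 µM, mean starting fluorescence two-fold or more over control wells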;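 further: signal is the first read of a kinetic run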
NADH enzymes: blocks coupling enzymes of NAD/NADH assays. coupled PK/LDH NADH assays, four targets. IC50, µM (titrated, usually from 10 µM), for inactives: top-dose inhibition. hit rate 0.02% among 65,000. AID 774;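 active means single-dose screening hits from any of four coupled enzyme assays that gave an IC50 when retested across doses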;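 further: the DPM-DC format reads NADH fluorescence rather than 340 nm absorbance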
* hit, by the source's call; i = inactive; . = no result given; + = active, no number.

SMILES	Spn PMK inh	Spn DPM-DC inh	Spn MK inh	A340 absorber	Autofluor 339	NADH enzymes
CCCCCn1c(N)c(C#N)c2nc3ccccc3nc21	10	.	3	1.1	5*	7%
COc1ccc2nc3sc(C(=O)N4CCN(C)CC4)cc3cc2c1	15	i	0	1	2.7*	7%
COc1ccc(-c2noc(CN(C(=O)C(C)(C)C)C(C)C)n2)cc1	12	i	6	0.99	1	3%
O=C(O)CC(c1ccc(Cl)cc1)N1C(=O)CCC1=O (centres undefined)	13	i	4	0.97	1.1	6%
CCCC(C(=O)NC1CCCC1)N(CC1CCCO1)C(=O)c1snc(C(N)=O)c1N (centres undefined)	11	i	18	1	2.8*	14%
CCOC(=O)c1cc2occc2n1CC(=O)Nc1ccc(OC)cc1OC	11	i	5	1	0.98	5%
Cc1nc2c(cnn2-c2ccc(Cl)cc2)c(=O)n1-c1ccc2c(c1)OCCO2	15	i	8	0.96	1.1	8%
N=c1c(C(=O)NCc2ccco2)cc2c(=O)n3ccccc3nc2n1Cc1ccc(Cl)cc1	5	i	6	1.1	2.5*	7%
c1ccc(-c2cnnc(SCc3cn4cccnc4n3)n2)cc1	9	i	9	1.1	1	6%
O=C(Nc1ccc2oc(-c3cccnc3)nc2c1)c1cc2ccccc2o1	0	.	4	1.1	2.1*	2%
CCCn1nc(NC(=O)c2cccs2)c2cc3cc(OC)ccc3nc21	16	.	10	1	2*	4%
CCOC(=O)c1sc2nc(NC(=O)C3CC3)sc2c1C	0	i	3	1.1	2*	8%
Cc1nnc(SCc2cc(=O)[nH]c(N3CCCCC3)n2)s1	0	i	0	1	1	2%
N=c1c(C(=O)NCc2ccc(F)cc2)cc2c(=O)n3ccccc3nc2n1CCCN1CCOCC1	14	.	1	0.98	3*	2%
CCOCC(=O)Nc1ccc(-c2cn3cccnc3n2)cc1	13	.	0	1.1	5.2*	7%
c1ccc(-c2nc(NCc3cccnc3)c3oc4ccccc4c3n2)cc1	8	i	8	1	1.1	5%
COc1cc(C(=O)N2CCCN(c3nc4cc(C)ccc4cc3C#N)CC2)cc(OC)c1OC	12	i	.	1	1.9	10%
Cc1csc(NC(=O)c2ccccc2O)n1	7	.	6	1	3.9*	7%
Cc1c2c(nc3c(C(=O)NC4CCCCC4C)cnn13)CCCC2 (centres undefined)	29*	.	3	1	4.4*	16%
CCOCCCn1c(=N)c(C(=O)NCc2ccc3c(c2)OCO3)cc2c(=O)n3ccccc3nc21	10	i	1	1.1	1.5	4%
COc1cc(OC)cc(C(=O)NCCN2CCOCC2)c1	14	i	11	0.99	1	4%
CC(C)C(OC(=O)CN1C(=O)COc2ccccc21)C(=O)NC1CCCC1 (centres undefined)	14	+	14	1	1.2	30%
Cc1cccn2c(=O)c3cc(C(=O)NC4CCCCC4)c(=N)n(CCN4CCOCC4)c3nc12	9	i	0	1	1.1	3%
O=C(NCc1cn2ccccc2n1)c1ccc(Br)o1	8	i	3	1	1.1	4%
c1ccc(-c2nc3cc(Oc4ccc5oc(-c6ccccn6)nc5c4)ccc3o2)nc1	10	i	1	1	1.8	4%
SMILES	Spn PMK inh	Spn DPM-DC inh	Spn MK inh	A340 absorber	Autofluor 339	NADH enzymes
CC(=O)c1cc2c(cc1NC(=O)CSc1nnc(C)s1)OCO2	10	i	12	1.1	2*	10%
CN1CCN(c2ncnc3c2sc2nc(N4CCCC4)c4c(c23)CC(C)(C)OC4)CC1	5	i	4	1.1	1.2	4%
COc1cc2cc(CN(CCCO)S(=O)(=O)c3ccccc3)c(=O)[nH]c2cc1OC	0	.	5	1.1	3.9*	3%
Cc1ccc(C)c(C(=O)CC2(O)C(=O)N(C)c3ccccc32)c1 (centres undefined)	16	i	1	0.98	1	3%
COc1ccc(CN2C(=O)c3ccccc3C2C(=O)NC2CCCC2)c(OC)c1 (centres undefined)	25*	i	1	0.96	1	3%
COc1ccc2[nH]c(=O)c(CN(C(C)=O)C3CCCCC3)cc2c1	0	.	0	1.1	3.5*	0%
CCOc1ccc(N(Cc2cc3cc(OC)ccc3[nH]c2=O)C(=O)C2CCCO2)cc1 (centres undefined)	0	i	1	1.1	3*	8%
Oc1ccc(CN2CCCCC2)nc1-c1ccccc1	0	i	0	1.1	3.3*	5%
COc1ccccc1N1CCN(c2cc(N3CCCC3)nc(C)n2)CC1	4	i	2	1	1.2	2%
COc1cc2c(C#N)c(N3CCCCC3)nc(N)c2c(N)n1	9	.	1	1.1	5.1*	5%
COc1ccc(CNCCNC(=O)c2ccco2)c(OC)c1OC	7	i	1	1	1.1	3%
c1ccc(Cn2nnc3c(N4CCCCCC4)ncnc32)cc1	0	i	6	0.97	1	3%
O=c1oc(-c2ccccc2)nc2c1cnn2-c1ccccc1	0	i	6	1.1	1.1	5%
Cc1ccc(CNC(=O)c2ccccc2NS(C)(=O)=O)cc1	7	.	13	1	4*	10%
Cc1ccc(-n2nc(-c3ccc(N)cc3)cc2N)cc1	0	i	10	1	1.1	3%
CCOC(=O)c1cc2c(=O)n3ccccc3nc2n(Cc2ccc(Cl)cc2)c1=N	6	i	1	1	2.3*	3%
CCOC(=O)CCSc1nc(C)c2ccccc2n1	9	i	0	1.1	1.2	3%
Cc1c(C)c2ccc(OCc3ccc(C(=O)O)o3)c(C)c2oc1=O	7	.	1	1	3.9*	4%
Cc1cc(C)nc(N2CCC(C(=O)Nc3cccc(C(F)(F)F)c3)CC2)n1	17	i	5	0.98	1.2	8%
Cc1cccc2cc3c(NC(=O)CC(C)C)nn(C)c3nc12	9	i	8	1	2.9*	11%
COC(=O)C1C(=O)c2c(n[nH]c2C)CC1(C)C (centres undefined)	1	i	5	1	1.1	3%
c1ccc(N2CCN(c3nc4ccccc4n4nnnc34)CC2)cc1	15	i	0	1.1	1.8	5%
O=c1[nH]c(-c2ccc(Cl)cc2)nc2c1cnn2-c1ccccc1	0	i	7	1.1	2.3*	7%
O=C(COc1ccc2c(c1)C(=O)CC1(CCCCC1)O2)NCc1ccccn1	10	.	0	1	5.1*	5%
O=C(CC1(O)C(=O)Nc2ccc(Br)cc21)c1ccc2c(c1)OCO2 (centres undefined)	3	i	13	1	1.1	5%

Source: PubChem BioAssay
